According to PubChem BioAssay (NCI):
The panel holds about 79,000 compounds, 15% with a hit somewhere; the sample as a whole holds those more often. Calls of active or inactive are those of the source. Cut-off read from the data, not from the text of the source: active = growth inhibition above about 70%; inactive = the rest.

experiment: NCI Yeast Anticancer Drug Screen. Data for the rad50 strain (AID 155);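 note: 0% = growth of vehicle-only cultures of the same strain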; conditions: S. cerevisiae rad50 strain growth inhibition; at 50.0 µM (retest, dose inferred, filed as 5.0); stronger effect = higher value
Procedure, shortened: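 DNA repair mutant yeast, compound exposure, growth read-out; inhibition is taken relative to vehicle.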

Structure (SMILES) | growth inhibition
Cc1cc(NCCCCCCCNc2cc(C)nc3cc(N)ccc23)c2ccc(N)cc2n1 | 85% (active)
C[C@]12CC[C@H]3[C@@H](CCC4=CC(=O)CC[C@@]43C)[C@@H]1CC[C@@H]2C(=O)C=O | 42% (inactive)
COc1cc2c[n+](C)c3c4cc(OC)c(OCc5ccccc5)cc4c(OCc4ccccc4)cc3c2cc1OC | 96% (active)
Nc1ncnc2c1c(-c1ccc(Cl)cc1)cn2-c1ccccc1 | 62% (inactive)
Cc1c[nH]c2nc(C)n(-c3ccccc3)c(=N)c12 | 2% (inactive)
COc1ccc(Cc2ccc3c(C)cc(Cl)nc3c2)cc1 | 74% (active)
COC(=O)c1ccc(NCc2c(O)ccc(O)c2Br)cc1Cl | 99% (active)
CC1=CC(=O)c2c(O)c3c(c(O)c2C1=O)C1C(O)C(C3=O)C23C(=O)c4c(O)c(C)cc(O)c4C(O)=C2C(=O)CC(O)C13 (stereo not drawn) | 93% (active)
CC(C)(O)[C@H](CCO)O[Si](c1ccccc1)(c1ccccc1)C(C)(C)C | 97% (active)
COC(=O)/C(C#N)=C(/SC)N(C)C | 7% (inactive)
N#CC(C(=O)CCCC(=O)Nc1ccc(Cl)cc1)c1ccccc1Cl (stereo not drawn) | 0% (inactive)
FC(F)(F)c1cccc(Nc2ccc3cnc4ccccc4c3c2)c1 | 92% (active)
CN1C(/C=C/c2ccc(O)c3ncccc23)CCC2CCCC(O)C21 (stereo not drawn) | 94% (active)
N#CC1(C#N)C(C#N)(C#N)C12CCCC2 | 50% (inactive)
O=C1C(Cl)=C(Cl)C(=O)C2=C1CC(Cl)C(Cl)C2 (stereo not drawn) | 98% (active)
N#CC(/C=C/c1ccccc1)(NO)Nc1cccc(Cl)c1 (stereo not drawn) | 98% (active)
O=C(O)c1ccccc1C(c1ccccc1)c1ccccc1 | 62% (inactive)
OCC1(c2ccccc2)OC1c1ccccc1 (stereo not drawn) | -20% (inactive)
COc1ccc(NS(=O)(=O)c2ccc(F)cc2)cc1 | -3% (inactive)
CCn1c2nc(=O)n(C)c(=O)c-2[n+]([O-])c2cc(C)ccc21 | 70% (active)

Structure (SMILES) | growth inhibition
O=[N+]([O-])C(=C(Nc1ccccc1)Nc1ccccc1)C(Cl)=C(Cl)Cl | 100% (active)
CCC/C(=N\NC(=S)N(C)C)c1ccccn1 | 99% (active)
O=C(CSc1cc[o+]cc1)c1cccc([N+](=O)[O-])c1 | 49% (inactive)
CC12CCC(c3sc(N)c(C#N)c31)C2(C)C (stereo not drawn) | -34% (inactive)
N#CC(C#N)=C(C1CC1)C1CC1 | 96% (active)
Cc1c(N=Nc2cccc(F)c2)c(-c2ccccc2)nn1C(N)=S | 97% (active)
CN1COc2c(Cl)cc(Cl)cc2C1 | 85% (active)
O=C1CCCCO1 | 3% (inactive)
Nc1cc2c(cc1/C=C(\C(=O)O)c1ccccc1)OCO2 | -4% (inactive)
Cc1cc2c(cc1C)C(=O)OC2=O | 14% (inactive)
C(/Cc1ccc2c(c1)OCO2)=N\NC1=NCCCCN1 | -18% (inactive)
CCCCCCCCN(CCCCCCCC)CC(O)c1cc(-c2ccc(OC)cc2)nc2cc(Cl)ccc12 (stereo not drawn) | 81% (active)
Cc1cc(C(=O)CBr)c(CN2C(=O)c3ccccc3C2=O)c(=O)n1C | 98% (active)
O=C(O)c1ccccc1-c1c2ccc(=O)c(Br)c-2oc2c(Br)c(O)ccc12 | 93% (active)
O=C(Nc1cccc(NC(=O)c2cc(=O)c3ccccc3o2)n1)c1cc(=O)c2ccccc2o1 | 34% (inactive)
COC(=O)c1nc(=S)[nH]c(C(=O)OC)c1C(=O)c1ccc([N+](=O)[O-])cc1 | 84% (active)
COC1/C=C\C=C(/C)C(=O)Nc2cc3nc4cc(Br)ccc4oc-3c(c2=O)CC(C)CC(OC)C(O)C(C)/C=C(\C)C1OC(N)=O (stereo not drawn) | 95% (active)
NC(=S)C(=S)N/C=C(/c1ccc(Cl)cc1)S(=O)(=O)Cc1ccc(Cl)cc1 | 98% (active)
O=C(Cc1ccccc1)c1ccccc1C(=O)NNc1ccccc1 | 18% (inactive)

same assay, conditions: S. cerevisiae rad50 strain growth inhibition; at 50.0 µM; stronger effect = higher value

Structure (SMILES) | growth inhibition
Cc1cc(NCCCCCCCNc2cc(C)nc3cc(N)ccc23)c2ccc(N)cc2n1 | 79.6% (active)
C[C@]12CC[C@H]3[C@@H](CCC4=CC(=O)CC[C@@]43C)[C@@H]1CC[C@@H]2C(=O)C=O | 67.2% (inactive)
COc1cc2c[n+](C)c3c4cc(OC)c(OCc5ccccc5)cc4c(OCc4ccccc4)cc3c2cc1OC | 59.4% (inactive)
Nc1ncnc2c1c(-c1ccc(Cl)cc1)cn2-c1ccccc1 | 51.2% (inactive)
Cc1c[nH]c2nc(C)n(-c3ccccc3)c(=N)c12 | 6.1% (inactive)
COc1ccc(Cc2ccc3c(C)cc(Cl)nc3c2)cc1 | 77% (active)
COC(=O)c1ccc(NCc2c(O)ccc(O)c2Br)cc1Cl | 89.5% (active)
CC1=CC(=O)c2c(O)c3c(c(O)c2C1=O)C1C(O)C(C3=O)C23C(=O)c4c(O)c(C)cc(O)c4C(O)=C2C(=O)CC(O)C13 (stereo not drawn) | 91.5% (active)
CC(C)(O)[C@H](CCO)O[Si](c1ccccc1)(c1ccccc1)C(C)(C)C | 98.3% (active)
COC(=O)/C(C#N)=C(/SC)N(C)C | 4.35% (inactive)
N#CC(C(=O)CCCC(=O)Nc1ccc(Cl)cc1)c1ccccc1Cl (stereo not drawn) | 96.8% (active)
FC(F)(F)c1cccc(Nc2ccc3cnc4ccccc4c3c2)c1 | 94.7% (active)
CN1C(/C=C/c2ccc(O)c3ncccc23)CCC2CCCC(O)C21 (stereo not drawn) | 95% (active)
N#CC1(C#N)C(C#N)(C#N)C12CCCC2 | 38.9% (inactive)
O=C1C(Cl)=C(Cl)C(=O)C2=C1CC(Cl)C(Cl)C2 (stereo not drawn) | 99.3% (active)
N#CC(/C=C/c1ccccc1)(NO)Nc1cccc(Cl)c1 (stereo not drawn) | 99.2% (active)
O=C(O)c1ccccc1C(c1ccccc1)c1ccccc1 | 44.4% (inactive)
OCC1(c2ccccc2)OC1c1ccccc1 (stereo not drawn) | 72.1% (active)
COc1ccc(NS(=O)(=O)c2ccc(F)cc2)cc1 | 95.9% (active)
CCn1c2nc(=O)n(C)c(=O)c-2[n+]([O-])c2cc(C)ccc21 | 70.5% (active)

Structure (SMILES) | growth inhibition
O=[N+]([O-])C(=C(Nc1ccccc1)Nc1ccccc1)C(Cl)=C(Cl)Cl | 89.2% (active)
CCC/C(=N\NC(=S)N(C)C)c1ccccn1 | 99.5% (active)
O=C(CSc1cc[o+]cc1)c1cccc([N+](=O)[O-])c1 | 65.8% (inactive)
CC12CCC(c3sc(N)c(C#N)c31)C2(C)C (stereo not drawn) | 39% (inactive)
N#CC(C#N)=C(C1CC1)C1CC1 | 0.4% (inactive)
Cc1c(N=Nc2cccc(F)c2)c(-c2ccccc2)nn1C(N)=S | 99.2% (active)
CN1COc2c(Cl)cc(Cl)cc2C1 | 76.2% (active)
O=C1CCCCO1 | -15.8% (inactive)
Nc1cc2c(cc1/C=C(\C(=O)O)c1ccccc1)OCO2 | 52.2% (inactive)
Cc1cc2c(cc1C)C(=O)OC2=O | 72% (active)
C(/Cc1ccc2c(c1)OCO2)=N\NC1=NCCCCN1 | 15.7% (inactive)
CCCCCCCCN(CCCCCCCC)CC(O)c1cc(-c2ccc(OC)cc2)nc2cc(Cl)ccc12 (stereo not drawn) | 42.5% (inactive)
Cc1cc(C(=O)CBr)c(CN2C(=O)c3ccccc3C2=O)c(=O)n1C | 63.3% (inactive)
O=C(O)c1ccccc1-c1c2ccc(=O)c(Br)c-2oc2c(Br)c(O)ccc12 | 87.5% (active)
O=C(Nc1cccc(NC(=O)c2cc(=O)c3ccccc3o2)n1)c1cc(=O)c2ccccc2o1 | 62.6% (inactive)
COC(=O)c1nc(=S)[nH]c(C(=O)OC)c1C(=O)c1ccc([N+](=O)[O-])cc1 | 96.8% (active)
COC1/C=C\C=C(/C)C(=O)Nc2cc3nc4cc(Br)ccc4oc-3c(c2=O)CC(C)CC(OC)C(O)C(C)/C=C(\C)C1OC(N)=O (stereo not drawn) | 90.2% (active)
NC(=S)C(=S)N/C=C(/c1ccc(Cl)cc1)S(=O)(=O)Cc1ccc(Cl)cc1 | 97.3% (active)
O=C(Cc1ccccc1)c1ccccc1C(=O)NNc1ccccc1 | 49% (inactive)
